40 compounds from PubChem BioAssay (Tox21) can be followed below.

Several values for one entry are separate records, joined by “and”; a condition that tells them apart may be missing. Equal entries are not always repeated. Records with an inconclusive call do not appear. Activity calls are given as the source filed them. Calls follow the shape of the dose curve; as a rule, active = well fitted cell-killing curve with a large enough effect in the repeat runs; inconclusive = weak or mixed curves, or effect the other way; inactive = no such curve, though single readings can be large or run the other way.
Potency is read from the fitted curve at half-maximal effect.

The assay can be described thus: qHTS assay for identifying genotoxic compounds that show differential cytotoxicity against isogenic chicken DT40 cell lines with known DNA damage response pathways - wild type cell line (AID 743012). Also: nearly all actives have a fitted effect of over 60% in size. The settings on record: DT40 wild type chicken cells viability, CellTiter-Glo, 40 h; series mostly up to 68.4 µM. An excerpt:
U.S. Tox21 Program National Center for Advancing Translational Sciences [NCATS] NIH Chemical Genomics Center [NCGC] U.S. Environmental Protection Agency [EPA] National Institutes of Environmental Health Sciences [NIEHS] National Toxicology Program [NTP] U.S. Food and Drug Administration [FDA] Tox21 Assay Overview: DNA repair pathways play a critical role in cellular homeostasis by repairing DNA damage induced by endogenous processes and xenobiotics. Isogenic chicken DT40 cell lines deficient in different DNA repair pathways can be used to identify genotoxic compounds and aid in characterizing the nature of the DNA damage induced. Two DNA repair-deficient cell lines with disrupted genes, Rad54/Ku70 or Rev3, were used to screen the Tox21 10K compound library. Possible genotoxicity was based on the presence of a significant increase in cytotoxicity in one or more of the DNA repair-deficient cell lines compared to that observed in the parental DNA repair-proficient cell line. CellTiter Glo viability assay (Promega, Madison, WI) was used to measure cell viability in these cells after compound treatment. This assay includes the data from the wild type cell line.
Tox21 Assay Protocol Summary: 300 DT40 wild type cells in 5 uL/well were dispensed into white, solid-bottom 1536-well plates using a Multidrop Combi (ThermoFisher Scientific, Waltham, MA) dispenser. After the assay plates were incubated at 37 C/5% CO2 for approximately 0.5 hour, 23 nL of compounds dissolved in DMSO, positive controls or DMSO only was transferred into the assay plate by a pintool work station (Kalypsys, San Diego, CA). The assay plates were incubated at 37 C/5% CO2 for 40 hours. After 5 uL per well of CellTiter-Glo reagent was added into each well of the assay plates, the plates were incubated for 30 min at room temperature and the luminescence intensity of the plates was measured using a ViewLux (PerkinElmer, Shelton, CT) plate reader.
A general note: Quantitative high-throughput screening tests each substance at several concentrations.
Turning to `COc1cccc2c1C(=O)c1c(O)c3c(c(O)c1C2=O)C[C@@](O)(C(=O)CO)C[C@@H]3O[C@H]1C[C@H](N)[C@H](O[C@@H]2CCCCO2)[C@H](C)O1`, the Potency is 0.188 µM (active).

As for `CCCCCCCC/C=C/CCCCCCCC1=NCCN1CCO`, the Potency was 12.2 µM (active).

With `C1CCCC1`, the Potency result is “inactive”.

`CSc1ccc2c(c1)C(N1CCN(C)CC1)Cc1ccccc1S2` (stereo not given): the Potency is 5.96 µM (active).

`Cc1onc(-c2c(Cl)cccc2Cl)c1C(=O)N[C@@H]1C(=O)N2[C@@H]1SC(C)(C)[C@@H]2C(=O)O`: the Potency result is “inactive”.

Regarding `CCOC(=O)c1nc(C(Cl)(Cl)Cl)n(-c2ccc(Cl)cc2Cl)n1`, the Potency was 48.6 µM (active).

With `S=c1[nH]c2ccccc2s1`, the Potency is 29.8 µM (active) and 61.1 µM (active).

On to `O=[N+]([O-])c1ccccc1Nc1ccccc1`, for which the Potency result is “inactive”.

Consider `CSc1cnc(C)cn1`, for which the Potency result is “inactive”.

For the compound `O=CC=C(c1ccccc1)c1ccccc1`, the Potency was 38.9 µM (active).

As to `C[C@@H]1C[C@H]2[C@@H]3CCC4=CC(=O)C=C[C@]4(C)[C@@]3(Cl)[C@@H](O)C[C@]2(C)[C@@]1(OC(=O)c1ccco1)C(=O)CCl`, the Potency was 12.7 µM (active).

With `N/C(=N\N=C\c1ccc(Cl)cc1)N/N=C/c1ccc(Cl)cc1`, the Potency result is “inactive”.

For the compound `CCCCCCCCCCCCc1ccc(O)cc1`, the Potency is 10.9 µM (active).

On to `CC(=O)OCC(C)OC(C)=O` (stereo not given), for which the Potency result is “inactive”.

In the case of `CN1CCC(Nc2ncc3ncnc(Nc4ccc(F)c(Cl)c4)c3n2)CC1`, the Potency was 13.3 µM (active).

For `O=C(O)c1ccc(Cl)c(Cl)c1`, the Potency entry is “inactive”.

For `O=C(c1ccc(O)cc1O)c1ccc(O)cc1O`, the Potency result is “inactive”.

On to `CCCN(CCC)c1c([N+](=O)[O-])cc(C(F)(F)F)c(N)c1[N+](=O)[O-]`, for which the Potency was 12.2 µM (active).

Consider `COc1cc(-c2ccc(N=C=O)c(OC)c2)ccc1N=C=O`, for which the Potency result is “inactive”.

For the compound `NNc1nc(-c2ccccc2)cs1`, the Potency entry is “inactive”.

Turning to `O=C(O)c1c(Cl)cccc1Cl`, the Potency entry was “inactive”.

In the case of `O=C1CCCc2c1cc1ccc3cccc4ccc2c1c34`, the Potency entry was “inactive”.

With `CS(=O)(=O)CCNCc1ccc(-c2ccc3ncnc(Nc4ccc(OCc5cccc(F)c5)c(Cl)c4)c3c2)o1`, the Potency result was “inactive”.

Regarding `O=C(NO)C1(NS(=O)(=O)c2ccc(Oc3ccc(F)cc3)cc2)CCOCC1`, the Potency is 54.5 µM (active).

As for `CNc1ccc(O)cc1`, the Potency was 7.68 µM (active).

As to `C[C@@H](NCCCc1cccc(C(F)(F)F)c1)c1cccc2ccccc12`, the Potency is 5.31 µM (active).

`CC(NN)c1ccccc1` (stereo not given): the Potency result was “inactive”.

As for `CCCCCCCCCCCCCCCS(=O)(=O)Oc1ccccc1`, the Potency entry is “inactive”.

`c1cc(C(c2ccc(OCC3CO3)cc2)c2ccc(OCC3CO3)cc2)ccc1OCC1CO1` (stereo not given): the Potency is 24.3 µM (active).

As to `Nc1ccccc1O`, the Potency is 7.59 µM (active).

With `O=C(Oc1ccccc1)c1ccccc1C(=O)Oc1ccccc1`, the Potency was 19.3 µM (active).

On to `O=c1c(-c2ccccc2)c1-c1ccccc1`, for which the Potency is 3.76 µM (active).

On to `CCCCCCCCCCCCCCCCCC[N+](C)(C)Cc1ccccc1`, for which the Potency was 0.978 µM (active).

Regarding `CCCCCCCC/C=C\CCCCCCCCOCCO`, the Potency was 5.62 µM (active).

Turning to `CCOC(=O)O[C@]1(C(=O)OCCl)CC[C@H]2[C@@H]3CCC4=CC(=O)C=C[C@]4(C)[C@H]3[C@@H](O)C[C@@]21C`, the Potency result is “inactive”.

As to `O=C(OCC1CO1)C1CCCCC1C(=O)OCC1CO1` (stereo not given), the Potency is 8.64 µM (active).

Consider `CC(=O)N1CCN(c2ccc(OC[C@H]3CO[C@](Cn4ccnc4)(c4ccc(Cl)cc4Cl)O3)cc2)CC1`, for which the Potency was 10.6 µM (active) and 3.86 µM (active).

As to `C=C(C)C(=O)OCC(O)COc1ccc(C(C)(C)c2ccc(OCC(O)COC(=O)C(=C)C)cc2)cc1` (stereo not given), the Potency was 5.45 µM (active).

`CC(C)OC(=O)c1cc2c(OCC(O)CNC(C)(C)C)cccc2[nH]1` (stereo not given): the Potency was 23.7 µM (active).

As to `O=C1C=CC(=O)N1`, the Potency was 6.28 µM (active).
